The panel holds about 79,000 compounds, 15% with a hit somewhere; the sample as a whole holds those more often. The source made the active and inactive calls. Cut-off read from the data, not from the text of the source: active = growth inhibition above about 70%; inactive = the rest.
Assays:
[1] = NCI Yeast Anticancer Drug Screen. Data for the rad52 strain (AID 147);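 note: 0% = growth of vehicle-treated control cultures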; conditions: S. cerevisiae rad52 mutant growth inhibition, hits give high values
How it was run: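 Growth of repair-deficient yeast cells was compared between compound-treated and vehicle-treated cultures to give percent inhibition.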

[2] = NCI Yeast Anticancer Drug Screen. Data for the wt1 strain (AID 149);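 note: 0% = growth of vehicle-treated wt1 cultures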; conditions: S. cerevisiae wt1 strain (SPY 50644) growth inhibition, hits give high values
How it was run: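 Measured: growth of wt1 yeast under compound versus vehicle treatment, reported as inhibition.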

[3] = NCI Yeast Anticancer Drug Screen. Data for the rad50EPP+ strain (AID 151);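 note: 0% = growth of vehicle-treated control cultures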; conditions: S. cerevisiae rad50 mutant strain, hits give high values
How it was run: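 Measured: growth inhibition of rad50EPP+ yeast. Reference: vehicle-treated controls. Screen uses strains with defined genetic alterations in DNA damage repair or cell cycle control.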

[4] = NCI Yeast Anticancer Drug Screen. Data for the rad50 strain (AID 155);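 note: 0% = growth of vehicle-only cultures of the same strain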; conditions: S. cerevisiae rad50 strain growth inhibition, hits give high values
How it was run: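 Growth of the mutant yeast was measured after compound exposure and referenced to vehicle-treated cultures.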

[5] = NCI Yeast Anticancer Drug Screen. Data for the mec2-1 strain (AID 157); conditions: S. cerevisiae mec2-1 strain, hits give high values
How it was run: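 Compounds were applied to mec2-1 yeast cells. Their growth was then compared with that of vehicle-treated cultures to give growth inhibition.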

[6] = NCI Yeast Anticancer Drug Screen. Data for the rad14 strain (AID 159);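 note: 0% = growth of vehicle-treated control cultures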; conditions: S. cerevisiae rad14 strain growth inhibition, hits give high values
How it was run: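 Here, inhibition of yeast growth was measured after compound exposure, using a strain with a genetic defect in DNA damage repair and vehicle-treated cultures as the reference.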

[7] = NCI Yeast Anticancer Drug Screen. Data for the sgs1 mgt1 strain (AID 161);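 note: 0% = growth of cultures given vehicle only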; conditions: S. cerevisiae sgs1 mgt1 strain, hits give high values
How it was run: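 Percent growth inhibition was derived by comparing compound-exposed mutant yeast with vehicle-exposed cultures. The strain carries alterations in DNA damage repair.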

[8] = NCI Yeast Anticancer Drug Screen. Data for the CLN2oe strain (AID 163);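 note: 0% = growth of vehicle-only control cultures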; conditions: S. cerevisiae CLN2oe strain, hits give high values
How it was run: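 Cells of an engineered yeast line with disturbed cell-cycle regulation are treated with compound. Inhibition of growth is then calculated relative to the vehicle-treated reference.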

[9] = NCI Yeast Anticancer Drug Screen. Data for the cln2 rad14 strain (AID 165);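 note: 0% = growth equal to vehicle treated cultures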; conditions: S. cerevisiae cln2 rad14 strain, hits give high values
How it was run: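 Strain: cln2 rad14 yeast, altered in cell cycle control and DNA damage repair. Read-out: growth inhibition vs vehicle.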

[10] = NCI Yeast Anticancer Drug Screen. Data for the bub3 strain (AID 167); conditions: S. cerevisiae bub3 mutant strain, hits give high values
How it was run: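 Whole-cell yeast assay. The mutant strain was incubated with compounds, and growth inhibition was determined by comparison with vehicle-treated cells.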

[11] = NCI Yeast Anticancer Drug Screen. Data for the mlh1 strain (AID 171);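 note: 0% = growth of vehicle-treated control cultures of the same strain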; conditions: S. cerevisiae mlh1 strain growth inhibition, hits give high values
How it was run: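 Test agents were incubated with yeast bearing a defined DNA damage repair or cell cycle control alteration; values are growth inhibition normalised to vehicle-treated cultures.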

[12] = NCI Yeast Anticancer Drug Screen. Data for the sgs1 strain (AID 173);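 note: 0% = growth of vehicle-only control cultures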; conditions: S. cerevisiae sgs1 mutant, hits give high values
How it was run: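 Strain with an altered DNA repair or cell cycle pathway exposed to compound. Growth then measured. Value = inhibition versus vehicle control.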

[13] = NCI Yeast Anticancer Drug Screen. Data for the mlh1 rad18 strain (AID 175); conditions: S. cerevisiae mlh1 rad18 strain growth inhibition, hits give high values
How it was run: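 A repair-deficient yeast strain is exposed to test compound, and growth is scored relative to vehicle-treated controls.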

[14] = NCI Yeast Anticancer Drug Screen. Data for the rad18 strain (AID 177); conditions: S. cerevisiae rad18 mutant growth inhibition, hits give high values
How it was run: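 DNA-repair-defective yeast; compound treatment; growth inhibition scored against vehicle.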

[15] = NCI Yeast Anticancer Drug Screen. Data for the mgt1 strain (AID 153); conditions: S. cerevisiae mgt1 mutant growth inhibition, hits give high values
How it was run: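 Compounds were applied to mgt1 mutant yeast, and growth was then compared against vehicle-treated control cultures to give percent inhibition.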

[16] = NCI Yeast Anticancer Drug Screen. Data for the wt2 strain (AID 169);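 note: 0% = growth of vehicle-treated yeast cultures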; conditions: S. cerevisiae wt2 strain growth inhibition, hits give high values
How it was run: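 Growth of compound-treated yeast is measured and expressed as inhibition relative to vehicle-only controls.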

[17] = at 5.0 µM (retest, dose inferred, filed as 0.5)
[18] = at 50.0 µM (retest, dose inferred, filed as 5.0)

Measured: growth inhibition

CC(C)/C(Cl)=N\OC(=O)Nc1ccc(F)cc1
active: [1]; at 100.0 µM 78% | [3]; at 100.0 µM 98% | [4]; at 100.0 µM 81% | [5]; at 100.0 µM 95% | [7]; [18] 86% | [7]; at 50.0 µM 88.7% | [10]; [18] 83% | [10]; at 50.0 µM 73.8% | [10]; at 100.0 µM 99% | [11]; at 100.0 µM 98% | [12]; at 33.0 µM 89% | [12]; at 100.0 µM 99%
inactive: [1]; at 1.2 µM 3% | [1]; at 3.7 µM 6% | [1]; at 11.0 µM 11% | [1]; at 33.0 µM 20% | [2]; at 1.2 µM 2% | [2]; at 3.7 µM -1% | [2]; at 11.0 µM -3% | [2]; at 33.0 µM -5% | [2]; at 100.0 µM -3% | [3]; at 1.2 µM 1% | [3]; at 3.7 µM 11% | [3]; at 11.0 µM 24% | [3]; at 33.0 µM 57% | [4]; at 1.2 µM 5% | [4]; at 3.7 µM 10% | [4]; [17] 24% | [4]; at 11.0 µM 12% | [4]; at 33.0 µM 23% | [4]; [18] 48% | [4]; at 50.0 µM 10.7% | [5]; at 1.2 µM 6% | [5]; at 3.7 µM 10% | [5]; [17] 35% | [5]; at 11.0 µM 13% | [5]; at 33.0 µM 23% | [5]; [18] 63% | [5]; at 50.0 µM 34% | [6]; at 1.2 µM 4% | [6]; at 3.7 µM 8% | [6]; at 11.0 µM 11% | [6]; at 33.0 µM 13% | [6]; at 100.0 µM 69% | [7]; [17] 26% | [8]; at 1.2 µM 12% | [8]; at 3.7 µM 16% | [8]; at 11.0 µM 15% | [8]; at 33.0 µM 14% | [8]; at 100.0 µM 15% | [9]; [17] 27% | [9]; [18] 29% | [9]; at 50.0 µM 38.8% | [10]; at 1.2 µM 13% | [10]; at 3.7 µM 22% | [10]; [17] 52% | [10]; at 11.0 µM 32% | [10]; at 33.0 µM 45% | [11]; at 1.2 µM 1% | [11]; at 3.7 µM 2% | [11]; at 11.0 µM 6% | [11]; at 33.0 µM 62% | [12]; at 1.2 µM -1% | [12]; at 3.7 µM -2% | [12]; at 11.0 µM 13% | [13]; [17] 33% | [13]; [18] 54% | [13]; at 50.0 µM -41.8% | [14]; at 1.2 µM -1% | [14]; at 3.7 µM 0% | [14]; at 11.0 µM 2% | [14]; at 33.0 µM 5% | [14]; at 100.0 µM 56%

CNC1C(OC2C(OC3C(O)C(O)C(N=C(N)N)C(O)C3N=C(N)N)OC(C)C2(O)CO)OC(CO)C(O)C1O (stereo unspecified)
active: [4]; at 50.0 µM 91.3% | [5]; at 50.0 µM 93.5% | [7]; at 50.0 µM 91.8% | [10]; at 50.0 µM 93.5% | [13]; at 50.0 µM 93.1%
inactive: [1]; at 1.2 µM -3% | [1]; at 3.7 µM 1% | [1]; at 11.0 µM 2% | [1]; at 33.0 µM 28% | [1]; at 100.0 µM -7% | [2]; at 1.2 µM 4% | [2]; at 3.7 µM -4% | [2]; at 11.0 µM -4% | [2]; at 33.0 µM 10% | [2]; at 100.0 µM -4% | [3]; at 1.2 µM -2% | [3]; at 3.7 µM 4% | [3]; at 11.0 µM -2% | [3]; at 33.0 µM -3% | [3]; at 100.0 µM -10% | [15]; at 1.2 µM 0% | [15]; at 3.7 µM 7% | [15]; at 11.0 µM -6% | [15]; at 33.0 µM 17% | [15]; at 100.0 µM -9% | [4]; at 1.2 µM -2% | [4]; at 3.7 µM 7% | [4]; [17] -19% | [4]; at 11.0 µM 4% | [4]; at 33.0 µM 31% | [4]; [18] -6% | [4]; at 100.0 µM -11% | [5]; at 1.2 µM -2% | [5]; at 3.7 µM -1% | [5]; [17] -15% | [5]; at 11.0 µM -3% | [5]; at 33.0 µM 10% | [5]; [18] 19% | [5]; at 100.0 µM -3% | [7]; [17] 19% | [7]; [18] -6% | [8]; at 1.2 µM -7% | [8]; at 3.7 µM -6% | [8]; at 11.0 µM -2% | [8]; at 33.0 µM 16% | [8]; at 100.0 µM -12% | [10]; at 1.2 µM -2% | [10]; at 3.7 µM -1% | [10]; [17] 5% | [10]; at 11.0 µM 12% | [10]; at 33.0 µM 45% | [10]; [18] 2% | [10]; at 100.0 µM -9% | [16]; at 1.2 µM -3% | [16]; at 3.7 µM 0% | [16]; at 11.0 µM -1% | [16]; at 33.0 µM 34% | [16]; at 100.0 µM -6% | [11]; at 1.2 µM -2% | [11]; at 3.7 µM -4% | [11]; at 11.0 µM 2% | [11]; at 33.0 µM 11% | [11]; at 100.0 µM 10% | [13]; [17] 12% | [13]; [18] 7% | [14]; at 1.2 µM 1% | [14]; at 3.7 µM 10% | [14]; at 11.0 µM 5% | [14]; at 33.0 µM 35% | [14]; at 100.0 µM -12%

CCCC/C=C/C(CC)(C(=O)OCC)C(=O)OCC
inactive: [1]; at 1.2 µM -1% | [1]; at 3.7 µM -2% | [1]; at 11.0 µM -4% | [1]; at 33.0 µM -1% | [1]; at 100.0 µM -2% | [2]; at 1.2 µM -2% | [2]; at 3.7 µM -3% | [2]; at 11.0 µM -5% | [2]; at 33.0 µM -7% | [2]; at 100.0 µM -9% | [3]; at 1.2 µM -2% | [3]; at 3.7 µM 1% | [3]; at 11.0 µM -2% | [3]; at 33.0 µM 3% | [3]; at 100.0 µM 39% | [15]; at 1.2 µM -3% | [15]; at 3.7 µM -1% | [15]; at 11.0 µM -2% | [15]; at 33.0 µM -5% | [15]; at 100.0 µM -3% | [4]; at 1.2 µM -2% | [4]; at 3.7 µM -4% | [4]; [17] -9% | [4]; at 11.0 µM -3% | [4]; at 33.0 µM -3% | [4]; [18] -11% | [4]; at 50.0 µM 3.6% | [4]; at 100.0 µM -6% | [5]; at 1.2 µM 0% | [5]; at 3.7 µM -1% | [5]; [17] 5% | [5]; at 11.0 µM -2% | [5]; at 33.0 µM -1% | [5]; [18] 43% | [5]; at 50.0 µM -11.7% | [5]; at 100.0 µM -1% | [7]; [17] -3% | [7]; [18] 33% | [7]; at 50.0 µM 10.6% | [8]; at 1.2 µM -4% | [8]; at 3.7 µM 0% | [8]; at 11.0 µM -6% | [8]; at 33.0 µM -7% | [8]; at 100.0 µM -3% | [9]; [17] 6% | [9]; [18] 24% | [9]; at 50.0 µM 16.6% | [10]; at 1.2 µM 0% | [10]; at 3.7 µM -1% | [10]; [17] 11% | [10]; at 11.0 µM 1% | [10]; at 33.0 µM 6% | [10]; [18] 52% | [10]; at 50.0 µM 24.1% | [10]; at 100.0 µM 11% | [11]; at 1.2 µM -3% | [11]; at 3.7 µM -6% | [11]; at 11.0 µM -5% | [11]; at 33.0 µM -2% | [11]; at 100.0 µM 5% | [12]; at 1.2 µM -2% | [12]; at 3.7 µM 1% | [12]; at 11.0 µM 0% | [12]; at 33.0 µM 0% | [12]; at 100.0 µM 5% | [13]; [17] 7% | [13]; [18] 36% | [13]; at 50.0 µM -8.65% | [14]; at 1.2 µM -1% | [14]; at 3.7 µM 3% | [14]; at 11.0 µM 4% | [14]; at 33.0 µM 3% | [14]; at 100.0 µM 7%

From PubChem BioAssay (NCI)
